Hits are enriched below; roughly 2.7% of the tested compounds scored in any of these assays.
Tau fluor counter: counter-screen for tau fibril formation inhibitors; AID 1463; 0.93% of 280,000 active; tau K18 P301L Alexa594 fluorescence, heparin fibrillization; Potency, µM (series often up to 57.7 µM), without a hit: at the top dose activity change, negative = decrease; note: potency is the fitted concentration of half-maximal effect; nearly all actives have a fitted effect of over 55% in size
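Human tau K18 P301L (15 uM unlabeled, 0.24 uM Alexa 594-labeled) in 100 mM sodium acetate pH 7 with 20 uM heparin, 6 hr at 37 C. ThT 30 uM added, 1 hr ambient; Alexa 594 FP and total fluorescence read at 555/632 nm.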
Tau ThT inhib: inhibitors of human tau fibril formation, thioflavin T binding; 2.1% of 270,000 active; P10636; recombinant tau K18 P301L (four-repeat tau fragment), heparin-induced fibrillization, ThT fluorescence; Potency, µM (doses to about 57.4 µM), for inactives: at the highest dose activity, negative = inhibition, usual class: inhibitors; note: potency is the fitted concentration of half-maximal effect; nearly all actives have a fitted effect of over 55% in size
Target sequence (P10636 561-689 P618L limits assumed): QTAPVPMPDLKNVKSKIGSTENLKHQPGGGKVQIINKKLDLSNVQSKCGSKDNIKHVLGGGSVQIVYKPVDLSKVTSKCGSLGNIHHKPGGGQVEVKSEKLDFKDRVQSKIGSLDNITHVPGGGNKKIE
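In this qHTS, human K18 P301L tau is incubated with compound and heparin for 6 hr at 37 C, and Thioflavin T fluorescence then reports fibril load.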
Coupling enz: inhibits coupling enzyme system, counter-screen for aldolase hits; coupling enzyme system counterscreen, AmpLite Red fluorescence; activity change, negative = inhibition, % at 58.2 µM, hits read low; 0.67% of 290,000 active; AID 2472; in the data active = activity change below about -30%
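Coupling enzymes only (glyceraldehyde-3-phosphate) + compound, at 57.5 uM final, 10 min RT; add substrate/coupling/AmpLite Red mix, 20 min RT; fluorescence ex 525/em 598 nm. Actives flag coupling-system interference.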
Tau fibril FP: inhibitors of human tau fibril formation; P10636; K18 P301L tau heparin fibrillization, Alexa594 FP, 6 h; Potency, µM (titrated, usually from 57.7 µM), inactives show at the top dose activity, negative = inhibition, hits mostly inhibitors; 0.39% of 280,000 active; note: potency is the fitted concentration of half-maximal effect; nearly all actives have a fitted effect of over 55% in size
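Human tau K18 […] P301L fragment, 15 uM unlabeled plus 0.24 uM Alexa 594-labeled tau (final), with compound and 20 uM heparin in 100 mM sodium acetate pH 7; 6 hr at 37 C, then Alexa 594 FP read.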
Starred values were filed as active, the others as inactive; ? = inconclusive; nt = no result given; [ ] = remark or other dose. Unless noted, calls come from the whole dose curve; as a rule, active = well fitted curve in the direction sought with a large enough effect; inconclusive = small, poorly fitted or top-dose-only effect, or another doubt; inactive = no such curve, though single readings can be large; an effect the other way counts as inactive or inconclusive. % is set by controls: 0 for no effect and ±100 for the full control effect.

SMILES | Tau fluor counter | Tau ThT inhib | Coupling enz | Tau fibril FP
COc1ccc(NC(=O)c2cccnc2Nc2ccc(OC)cc2)cc1 | 14µM*[quencher] | ? | -2 | ?
Cc1ccc(NC(=O)CCc2nc3cccnc3n2-c2ccccc2)cc1 | -12% | -9% | nt | ?
CC(=O)c1ccc2c(c1)C1C=CCC1C(c1ccncc1)N2 (stereo not drawn) | ? | 14µM* | -32* | ?
CCCC1=C/C(=C/c2ccc(-c3ccccc3OC)o2)C(=O)O1 | ? | 13µM* | 1 | -12%
O=C(Nc1ccc(OC(F)F)cc1)Nc1cccc(C(F)(F)F)c1 | ? | -5% | -12 | 25µM*
O=C(O)c1ccc(NC2=C(Cl)C(=O)c3ccccc3C2=O)cc1 | 1.8µM*[quencher] | 1.4µM* | 19 | 3.5µM*
CCCC[C@]12Cc3ccccc3[C@H](O1)C1=C(O2)C(=O)c2ccccc2C1=O | nt | nt | 0 | nt
C=CCc1cccc(/C=N/NC(=O)CNc2ccccc2)c1O | ? | 4% | -1 | ?
CC1CCN(S(=O)(=O)c2ccc3nc(Nc4cccc(C(F)(F)F)c4)ccc3c2)CC1 | ? | ? | nt | 28µM*
Cn1sc(NC(=O)c2ccc(Cl)cc2)nc1=O | 2% | 15% | -4 | 1%
COc1ccc(-c2c(C(=O)O)nc3ccccc3c2C(=O)O)cc1 | 0% | -2% | -34* | 8%
COc1cc(/C=C(\C#N)c2nc3ccccc3o2)ccc1O | ? | 7.9µM* | 11 | ?
COCc1nc2ccccc2n1Cc1ccc(C(C)(C)C)cc1 | -6% | -9% | nt | 3%
CN(CCCS(=O)(=O)[O-])c1ccc(/C=C/c2ccc3ccccc3[n+]2C)cc1 | nt | nt | -1 | nt
CC1=CC(C)(C)Nc2ccc(OC(=O)CN3C(=O)c4cccc5cccc(c45)C3=O)cc21 | ? | 13µM* | -54* | ?
Cc1c(/C=N/NC(=O)CNc2ccccc2)c2ccccn2c1C(=O)c1ccncc1 | ? | 14µM* | 5 | ?
Cc1cc(NC2CCCCC2)nc(-c2ccccc2O)n1 | -22% | -16% | -2 | -12%
COc1ccc(/C=N/NC(=O)c2cccnc2)cc1CN1CCCc2ccccc21 | 13µM*[quencher] | ? | 1 | 8%
COc1ccc(NC(=O)c2sc3nc4c(cc3c2N)CN(C(C)C)CC4)c(OC)c1 | 14µM*[quencher] | 13µM* | nt | ?
COc1cc(NC(=O)Nc2ccccc2OC)c(OC)cc1NC(=O)CN1CCCCC1 | ? | ? | -4 | ?
C=CCOc1ccc(CNc2ccc3[nH]c(=O)[nH]c3c2)cc1OCC | 7% | 0% | 3 | 13%
CSc1nnc(-c2cc3c(s2)-c2ccccc2CC3)o1 | -25% | ? | 1 | -2%
COc1ccc2nc(SCC(C)=O)c(C#N)cc2c1 | -28% | 4.5µM* | -1 | 10%
CCOC(=O)c1c(NC(=O)c2cc3nc(-c4ccc(OC)cc4)cc(C(F)(F)F)n3n2)sc(C)c1C | 5% | 3% | nt | 2%
CN(C)c1cc(N/N=C\c2ccccc2)nc(N(C)C)n1 | ? | ? | -39* | 3%
SMILES | Tau fluor counter | Tau ThT inhib | Coupling enz | Tau fibril FP
CCn1c(SCC(=O)N/N=C/C=C/c2ccco2)nnc1-c1ccc(OC)cc1 | 4% | 13% | -39* | 12%
CCN(CC)c1ccc(NC(=O)Nc2cccc(C(C)=O)c2)cc1 | 18µM*[quencher] | ? | -6 | 13%
O=C(COc1ccc([N+](=O)[O-])cc1)N/N=C/c1cc([N+](=O)[O-])ccc1N1CCOCC1 | -26% | 4µM* | 0 | -3%
COCCCNC1=C(Cl)C(=O)c2ccccc2C1=O | -12% | ? | -21 | 6%
CC1=CC(C)(C)Nc2ccc(OC(=O)C(Cc3ccccc3)N3C(=O)c4ccccc4C3=O)cc21 (stereo not drawn) | ? | -17% | -5 | 11%
COc1ccc(NS(=O)(=O)c2ccc3[nH]c4c(c3c2)CCCC4)cc1Cl | 8.9µM*[quencher] | -13% | nt | -13%
Clc1nssc1=Nc1ccccc1 | -23% | 28µM* | 4 | 40µM*
COc1ccccc1-c1nnc(SCCOc2ccccc2C)o1 | -13% | -16% | nt | 4%
Cc1nc2cccnc2n1C1CCN(S(C)(=O)=O)CC1 | 3% | -3% | nt | 2%
Cc1cc(/C=N/NC(=O)c2cccc([N+](=O)[O-])c2)c(C)n1-c1ccccc1 | ? | ? | 0 | ?
Cc1ccc(-c2nc(Nc3ccc(O)cc3)c3ccccc3n2)cc1 | nt | nt | 0 | nt
CSc1nc(=NC(C)=O)ss1 | -22% | 25µM* | 4 | ?
NS(=O)(=O)c1ccc(N/N=C/c2cn(-c3ccccc3)nc2-c2cccs2)cc1 | 13µM*[quencher] | 16µM* | 0 | -11%
COC(=O)C1=C(C)NC2=C(C(=O)c3ccccc32)C1c1cccc(OC)c1 (stereo not drawn) | -12% | nt | 0 | 12%
CCc1cccc(NC(=O)CCn2c(=O)c3cccn3c3cccnc32)c1 | 2% | 9% | nt | -2%
COc1cc(/C=C2\S/C(=N/S(=O)(=O)c3ccccc3)NC2=O)c([N+](=O)[O-])cc1OC | ? | 14µM* | 0 | ?
Cc1ccc(C(Nc2ccccn2)c2ccc3cccnc3c2O)cc1 (stereo not drawn) | -24% | ? | nt | 9%
O=C1c2sc3nc4ccccc4n3c2C(=O)N1c1ccccc1Cl | -29% | 28µM* | 0 | ?
O=C(Nc1nc(-c2ccc(Cl)s2)cs1)c1cccs1 | 28µM*[quencher] | ? | -1 | ?
CCN1CCCC1Cn1c(-c2ccccc2)nc2c(NC3CCCCC3)nc(C)nc21 (stereo not drawn) | -6% | -8% | 1 | -1%
CCCC[C@]12Cc3cc(OC)c(OC)cc3C(O1)C1=C(O2)C(=O)c2ccccc2C1=O | nt | nt | -36* | nt
CCOc1ccc(CCNC(=O)CCc2cn(Cc3ccc(C)cc3)c3ccccc23)cc1 | -8% | -5% | nt | 6%
Cc1c(NC(=S)N/N=C/c2ccc(N(C)C)cc2)c(=O)n(-c2ccccc2)n1C | 6% | -13% | 3 | -5%
CCOC(=O)C1=C(C)OC(N)=C(C#N)C1c1c(C)nn(-c2ccc(C)cc2)c1Cl (stereo not drawn) | -14% | ? | -2 | 6%
Cc1ccc(-c2[nH]nc3c2C(c2ccoc2)C(C#N)=C(N)O3)cc1C (stereo not drawn) | ? | 32µM* | -22 | ?
Cc1cc(C(=O)Nc2ccc3ccccc3c2)c(C)o1 | nt | nt | -4 | nt
N#CC1=C(N)NC(SCc2ccccc2)=C(C#N)C12CCCC2 | ? | -14% | -3 | 8%
